# In the library only some 3.3% were active in any assay of this set; here they are far more common.
# USP1 inh: blocks the human USP1/UAF1 deubiquitinase complex; 0.23% of 390,000 active; Potency, µM (highest dose often 57.1 µM), inactives show at the highest dose activity change, negative = inhibition, actives largely listed as inhibitors; AID 743255; recombinant USP1/UAF1, Ub-Rhodamine cleavage fluorescence; note: potency is the fitted concentration of half-maximal effect; nearly all actives have a fitted effect of over 60% in size
#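 High-throughput fluorogenic screen: 1nM USP1/UAF1 complex, Ub-Rho substrate 150nM final, 50mM HEPES pH 7.8 with 0.5mM EDTA, 0.1 mg/ml BSA, 1mM TCEP and 0.01% Tween-20.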
# USP2a block: USP2a (human) protease inhibition; O75604; USP2 core, Ub-CHOP2 coupled fluorogenic reporter, 485/531; Potency, µM (doses to about 38.3 µM), inactives show at the top dose activity change, negative = inhibition, hits mostly inhibitors; 0.01% of 330,000 active;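 note: potency is the fitted concentration of half-maximal effect; plate controls were DMSO wells for no effect and full inhibition by NEM control for full effect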
#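 USP2 core (10nM final) preincubated 30min RT with compound in 20mM Tris-HCl pH 8.0, 2mM CaCl2, 2mM beta-mercaptoethanol, 0.05% CHAPS; 25nM Ub-CHOP2 plus 25nM reporter substrate added, fluorescence (Ex485/Em531) read after 60min.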
# WRN inhibitor: blocks human WRN helicase. 0.46% of 360,000 active. Q14191. WRN helicase unwinding, fluorescent forked duplex, kinetic. Potency, µM (highest dose often 114 µM), inactives show at the highest dose activity change, negative = inhibition, hits mostly inhibitors. AID 651768; note: potency is the fitted concentration of half-maximal effect; nearly all actives have a fitted effect of over 55% in size
#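 Primary qHTS, 1536-well format. 20 nM WRN + compound, 15 min RT; start with 100 nM forked fluorophore/quencher duplex, 2 mM ATP (final); kinetic read ex 525/em 598 nm.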
# PI5P4K alpha inh: blocks human PI5P4K alpha kinase activity. P48426. 1.2% of 330,000 active. PI5P4Kalpha enzyme, ADP-Glo luminescence, 60 min; stronger effect = lower value. max response, %. AID 652105; active = max response of -50% or lower; inconclusive = between -30% and -50%; inactive = -30% or higher; note: value at the top dose of about 77 µM
#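 Luminescence from ADP-Glo served as readout of PI5P4Kalpha activity in a qHTS format. Reaction: enzyme, substrate, compound, ATP at 5 microM final, 60 min at RT.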
# PLK1 PBD block: blocks phosphopeptide binding to human PLK1 polo-box domain | P53350 | Plk1 PBD binding of FITC phosphopeptide, fluorescence polarization | Potency, µM, for the others: max response, negative = inhibition, most hits filed as inhibitors | 2.8% of 360,000 active | AID 720504; note: potency is the fitted concentration of half-maximal effect; series mostly up to about 57 µM; nearly all actives have a fitted effect of over 65% in size
# Target sequence (P53350 whole entry, looked up, the tested form may be a part): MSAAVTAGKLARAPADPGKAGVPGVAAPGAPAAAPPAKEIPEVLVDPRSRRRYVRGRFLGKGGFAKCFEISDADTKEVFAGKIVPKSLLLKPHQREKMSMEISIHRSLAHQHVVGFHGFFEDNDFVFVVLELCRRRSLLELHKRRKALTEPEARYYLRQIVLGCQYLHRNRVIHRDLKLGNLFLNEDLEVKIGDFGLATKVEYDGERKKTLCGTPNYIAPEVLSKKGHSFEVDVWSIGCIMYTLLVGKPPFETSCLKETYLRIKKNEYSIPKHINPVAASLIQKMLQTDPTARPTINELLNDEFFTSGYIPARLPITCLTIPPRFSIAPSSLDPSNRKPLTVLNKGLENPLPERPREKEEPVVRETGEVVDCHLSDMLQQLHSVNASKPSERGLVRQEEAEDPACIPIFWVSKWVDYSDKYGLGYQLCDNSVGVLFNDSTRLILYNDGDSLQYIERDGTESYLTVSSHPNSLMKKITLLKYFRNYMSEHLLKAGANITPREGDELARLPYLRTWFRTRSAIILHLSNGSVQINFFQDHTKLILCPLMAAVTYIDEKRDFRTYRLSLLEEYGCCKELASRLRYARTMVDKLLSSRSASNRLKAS
# Active calls of the source: *; ? = inconclusive; . = no result shown; [ ] = another dose, or the depositor's remark. Unless noted, calls come from the whole dose curve; as a rule, active = well fitted curve in the direction sought with a large enough effect; inconclusive = small, poorly fitted or top-dose-only effect, or another doubt; inactive = no such curve, though single readings can be large; an effect the other way counts as inactive or inconclusive. Unless noted, % is set by controls: 0 for no effect and ±100 for the full control effect.
SMILES,USP1 inh,USP2a block,WRN inhibitor,PI5P4K alpha inh,PLK1 PBD block
Cc1[nH]n(-c2ccccc2)c(=O)c1C(C[N+](=O)[O-])c1ccc(Cl)cc1 (centres undefined),?,1.5%,-34.7%,-3.3,11.9µM*
CCC(Oc1ccc(F)cc1)C(=O)Nc1nc(-c2ccc(F)cc2)ns1 (centres undefined),-8.2%,.,.,.,.
Cn1nnc2c(N3CCN(c4ccccc4Cl)CC3)ncnc21,-20.6%,.,.,.,.
CC1(C)Cc2c(C#N)c(NCC3CCCO3)nc(-c3ccco3)c2CO1 (centres undefined),-4.8%,2.5%,-3.2%,-7.1,-10.3%
Oc1ccc(/C=N/n2c(-c3ccccc3)n[nH]c2=S)cc1Br,-22.2%,-1.9%,3.8%,-52.6*,-4.6%
COc1ccc(C=C2C(=O)c3ccccc3C2=O)cc1O,?,0.8%,-21.0%,-60.0*,18.9µM*
COc1ccc(CN2CCN(c3nc4ccccc4s3)CC2)cc1,-8.7%,0.6%,2.7%,3.6,-3.8%
Cc1ccc(S(=O)(=O)N(C)CC(=O)OCC(=O)NC(=O)Nc2ccc3c(c2)OCCO3)cc1,-20.6%,-0.6%,-18.2%,-8.8,26.7µM*
Cc1cccc(-n2c(O)c(C=Nc3ccccc3O)c3ccccc3c2=O)n1,-19.1%,1.1%,?,-0.2,11.6%
Cc1ccc(CCNC(=O)CCCn2c(=O)c3ccccc3n(CC(=O)Nc3cc(Cl)ccc3C)c2=O)cc1,-28.7%,.,.,.,.
COc1ccc(CN(C)CC(=O)Nc2ccc(SC(F)F)cc2)cc1OC,-0.8%,1.7%,0.5%,-1.4,26.7µM*
Cc1c(N2C(=O)c3ccc4c5c(ccc(c35)C2=O)CC4)c(=O)n(-c2ccccc2)n1C,-25.1%,0.4%,?,-63.6*,?
Cc1nn(CC(=O)NCc2ccccc2)c(=O)c2cccn12,-27.3%,3.4%,-1.2%,4.7,2.0%
COc1ccccc1CNC(=S)Nc1ccc(S(N)(=O)=O)cc1,-20.4%,6.1%,-0.3%,-1.5,21.2µM*
C=CCn1c(C)cc(C2=NNC(=NCc3ccccc3)SC2)c1C,-17.6%,-6.3%,3.2%,-17.5,-10.0%
CC1CCc2nc(NC(=O)C3CCCO3)sc2C1 (centres undefined),-2.9%,0.6%,6.3%,.,23.8µM*
O=C1NC(=S)S/C1=C/c1ccc(Oc2cnccn2)cc1,-15.8%,-15.1%,-18.7%[57.1 µM],-77.9*,-17.0%
COc1ccc(C2=CC(=O)N(Nc3ccccc3)C2=O)cc1,-15.1%,6.3%,-10.1%,-2.0,-24.9%
Oc1ccc(NC(=S)Nc2ccccc2)cc1,-14.3%,-1.3%,-3.9%,0.3,-4.2%
CCN(/C(N)=N/c1nc(C)cc(C)n1)c1ccccc1,-26.5%,-0.5%,15.4%,0.4,26.7µM*
COc1ccc(CCNC(=O)CCS(=O)(=O)c2ccc3c(c2)NC(=O)CS3)cc1OC,-24.7%,3.2%,2.2%,-4.2,29.9µM*
CNC(=S)N/N=C/c1ccc(C(C)C)cc1,-7.2%,.,?,?,2.99µM*
COc1ccccc1NS(=O)(=O)c1cc(N2Cc3ccccc3C2=N)ccc1N1CCOCC1,-1.0%,1.1%,-8.4%,-9.3,21.2µM*
COc1ccccc1N1CCN(Cc2cc(=O)n3ccsc3n2)CC1,3.2%,-0.5%,11.0%,3.0,-10.7%
CCOC(=O)c1c(C)[nH]c(C(=O)/C(C#N)=C/c2ccc(OCC)cc2)c1C,-17.7%,2.1%,15.7%,-5.6,-23.4%
SMILES,USP1 inh,USP2a block,WRN inhibitor,PI5P4K alpha inh,PLK1 PBD block
O=C(O)Cc1sc(Nc2cccc3ccccc23)nc1-c1ccc(Cl)cc1,-19.6%,-7.3%,-19.3%[11.6 µM],0.0,26.7µM*
COC(=O)N1C(=O)[C@@](Cc2ccccc2)(c2ccccc2)N1C(=O)OC,-28.4%,0.3%,-6.1%,2.4,29.9µM*
O=C(O)CCc1cc(I)c(Oc2ccc(O)c(I)c2)c(I)c1,.,-1.4%,.,.,.
CCCCC(CC)CN=C(N)NC(N)=NCCCCCCN=C(N)NC(N)=NCC(CC)CCCC (centres undefined),31.6µM*,?,89.1µM*,-20.8,?
O=c1nc(N2CCOCC2)ccn1-c1nc(-c2ccccc2)sc1-c1ccccc1,-21.1%,0.4%,9.3%,-5.0,29.9µM*
Cc1ccc([C@H]2C(C(=O)O)=CC[C@@H](c3ccc(Cl)cc3)N2S(=O)(=O)c2ccccc2C)cc1,-21.8%,1.7%,-6.2%,13.6,?
COc1ccc(-c2noc(CCC(=O)NCc3ccc(OC)cc3OC)n2)cc1,-6.6%,.,.,.,.
COc1ccc(C(=O)N/C(N)=N/c2nc3ccccc3o2)cc1,0.2%,2.1%,-14.7%,-4.1,-10.1%
COc1ccc2[nH]c3c(NCCC4=CCCCC4)ncnc3c2c1,-16.3%,-1.5%,-20.0%,-61.1*,5.9%
CCOC(=O)c1c(Oc2ccc(C(C)=O)cc2)nnc(-c2ccccc2)c1-c1ccccc1,-6.7%,.,.,.,.
O=C(NCc1ccncc1)c1ccc2nc([C@@H]3O[C@H](CO)[C@H](O)[C@H](O)[C@H]3O)[nH]c2c1,.,.,-0.6%,0.9,-12.5%
CCS(=O)(=O)N1CCC(C(=O)NCc2cccnc2)CC1,-12.2%,-0.7%,2.0%,.,-1.1%
COc1ccc(C2CC(c3ccc(OC)c(OC)c3)=NN2S(C)(=O)=O)cc1 (centres undefined),-16.1%,6.7%,-0.6%,-13.9,26.7µM*
CCCNC(=O)Cn1nc(-c2ccc(C)c(C)c2)c2cnc3ccc(F)cc3c21,-22.0%,.,.,.,.
CCOc1ccc(-n2cc(-c3ccc(OC)c(OC)c3)[nH]c2=S)cc1,-12.8%,-0.2%,-12.9%,-16.1,23.8µM*
CC(C)c1nnc(SCC(=O)NCCC2=CCCCC2)n1N,-4.4%,0.5%,-5.8%,.,10.6µM*
CC(C)(C)OC(=O)N1CCC(c2c(C(=O)N3CCN(c4ccccn4)CC3)cnn2-c2cccc(F)c2)CC1,4.4%,.,.,.,.
Cc1ccc(Cn2c(SCC(C)C)nc3c2c(=O)[nH]c(=O)n3C)cc1,-14.9%,3.7%,-25.9%[57.1 µM],-7.7,23.8µM*
Cc1ccc(S(=O)(=O)NCC2CCC(C(=O)NCCc3ccc(Cl)cc3)CC2)cc1 (centres undefined),7.1%,.,.,.,.
Cn1c(-c2ccccc2)c(CCO)c2ccccc21,-0.8%,1.4%,-5.4%,5.9,26.7µM*
COc1ccc(C2CC(=O)N3CN(c4ccccc4F)CSC3=C2C#N)cc1OC (centres undefined),-11.2%,4.47µM*,-5.3%,-83.8*,29.9µM*
Cc1cc(-c2n[nH]c(=S)o2)c(C)n1-c1ccccc1,-1.7%,2.5%,-0.6%,.,-15.5%
COc1ccc(CCNC(=S)N2CCC(C(N)=O)CC2)cc1,-3.8%,0.0%,-3.1%,-7.2,33.6µM*
CCc1ccc(S(=O)(=O)NCc2ccc3c(c2)CCN3C(=O)c2ccc(C)cc2)cc1,-13.4%,.,.,.,.
COc1ccc(CCNC(=O)c2c(C)oc3nc(C)nc(N4CCOCC4)c23)cc1OC,-22.6%,.,.,.,.
COc1ccc(-c2noc(-c3ccc(NC4CCCC4)c([N+](=O)[O-])c3)n2)cc1OC,-24.5%,.,.,.,.
C=C(C)C(=O)Nc1cccc(C2=NOC3(C2)C[C@H](C(N)=O)N(C(=O)COc2ccc(Cl)cc2)C3)c1 (some centres undefined),12.6%,-8.4%,?,?,23.8µM*
